Test results as given in the supplement of paper PMC12669032.
A number with no mark means an inactive call.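 Rule for the calls: active = AUC reduced over 20% with Padj below 0.05 in at least 2 of 3 replicates; inactive = otherwise.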

Tests used:
Assay in all cases: growth AUC relative to DMSO control (median of replicates) (fraction); higher = more growth (less inhibition), active = hit call of the paper
Conditions in all cases: 20 µM; 24 h
Akkermansia muciniphila = test system: Akkermansia muciniphila
Method in brief: (§1)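 In round-bottom 96-well plates sealed with pierced gas-permeable seals, gut bacterial monocultures in mGAM were grown anaerobically at 37 °C from OD600 0.05 with 20 µM compound (1% DMSO). OD600 readings were taken hourly for 24 h, and the minimum OD was set to 0. Area under the growth curve was then normalised to the plate median of solvent-only wells, or to row and column medians on the industrial chemical plate. The value given is the median of three biological replicates grown on separate days.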

Bacteroides caccae = test system: Bacteroides caccae
Method in brief: as §1

Bacteroides clarus = test system: Bacteroides clarus
Method in brief: as §1

Bacteroides dorei = test system: Bacteroides dorei
Method in brief: as §1

Bacteroides stercoris = test system: Bacteroides stercoris
Method in brief: as §1

[1] = test system: Bacteroides thetaiotaomicron
Method in brief: as §1

Bacteroides uniformis = test system: Bacteroides uniformis
Method in brief: as §1

[2] = test system: Bifidobacterium longum subsp. longum
Method in brief: as §1

Clostridium difficile = test system: Clostridium difficile
Method in brief: as §1

Collinsella aerofaciens = test system: Collinsella aerofaciens
Method in brief: as §1

Coprococcus comes = test system: Coprococcus comes
Method in brief: as §1

Escherichia coli ED1a = test system: Escherichia coli ED1a
Method in brief: as §1

Escherichia coli IAI1 = test system: Escherichia coli IAI1
Method in brief: as §1

Eubacterium rectale = test system: Eubacterium rectale
Method in brief: as §1

[3] = test system: Fusobacterium nucleatum subsp. animalis
Method in brief: as §1

Lactobacillus gasseri = test system: Lactobacillus gasseri
Method in brief: as §1

Lactobacillus paracasei = test system: Lactobacillus paracasei
Method in brief: as §1

Odoribacter splanchnicus = test system: Odoribacter splanchnicus
Method in brief: as §1

[4] = test system: Parabacteroides distasonis
Method in brief: as §1

Parabacteroides merdae = test system: Parabacteroides merdae
Method in brief: as §1

| Structure (SMILES) | growth AUC (Akkermansia muciniphila) | growth AUC (Bacteroides caccae) | growth AUC (Bacteroides clarus) | growth AUC (Bacteroides dorei) | growth AUC (Bacteroides stercoris) | growth AUC [1] | growth AUC (Bacteroides uniformis) | growth AUC [2] | growth AUC (Clostridium difficile) | growth AUC (Collinsella aerofaciens) | growth AUC (Coprococcus comes) | growth AUC (Escherichia coli ED1a) | growth AUC (Escherichia coli IAI1) | growth AUC (Eubacterium rectale) | growth AUC [3] | growth AUC (Lactobacillus gasseri) | growth AUC (Lactobacillus paracasei) | growth AUC (Odoribacter splanchnicus) | growth AUC [4] | growth AUC (Parabacteroides merdae) |
| --- | --- | --- | --- | --- | --- | --- | --- | --- | --- | --- | --- | --- | --- | --- | --- | --- | --- | --- | --- | --- |
| N#Cc1nn(-c2c(Cl)cc(C(F)(F)F)cc2Cl)c(N)c1S(=O)(=O)C(F)(F)F | 1.09 | 0.823 | 0.966 | 0.961 | 1.16 | 0.996 | 0.961 | 0.936 | 0.866 | 1.03 | 0.968 | 1.04 | 1.02 | 0.945 | 1.01 | 1.01 | 0.929 | 0.978 | 0.904 | 0.97 |
| CN1CSC(=S)N(C)C1 | 1.02 | 1.01 | 0.939 | 1.03 | 0.942 | 0.976 | 1.05 | 1.01 | 0.976 | 1.07 | 0.957 | 0.991 | 0.994 | 1.06 | 0.966 | 1.07 | 1.04 | 0.988 | 0.991 | 0.976 |
| Cc1cc(C(F)(C(F)(F)F)C(F)(F)F)ccc1NC(=O)c1cccc(I)c1C(=O)NC(C)(C)CS(C)(=O)=O | 1.06 | 1.2 | 1.2 | 1 | 0.937 | 1.02 | 1.01 | 1.06 | 0.92 | 1.7 | 1.21 | 1.1 | 1.14 | 1.09 | 1.13 | 3.03 | 1.48 | 0.994 | 0.795 | 0.99 |
| Nc1cc(Cl)ccc1Cl | 1.03 | 0.993 | 1.05 | 1.04 | 1.25 | 1.03 | 1.03 | 0.992 | 1 | 1.01 | 1 | 1 | 1.01 | 0.989 | 1.07 | 1.04 | 0.958 | 1 | 1.02 | 1.04 |
| CN(C)C(CSS(=O)(=O)[O-])CSS(=O)(=O)O.[Na+] | 1.01 | 1.02 | 0.998 | 1.03 | 1.03 | 0.98 | 1.13 | 1.01 | 0.943 | 0.999 | 0.987 | 1.03 | 1.01 | 1.5 | 1.11 | 0.952 | 0.984 | 1.05 | 0.979 | 1.03 |
| CCC(C)(C)c1ccc(O)cc1 | 0.91 | 1.01 | 0.981 | 1.03 | 0.859 | 1 | 1 | 1.08 | 1.06 | 1.01 | 1.03 | 0.978 | 0.985 | 0.953 | 1 | 0.957 | 0.999 | 1.08 | 1.03 | 1.01 |
| CCNc1nc(Cl)nc(NC(C)(C)C#N)n1 | 0.889 | 1.02 | 0.983 | 1.04 | 0.946 | 0.998 | 0.986 | 0.946 | 1.05 | 0.997 | 0.988 | 1.02 | 0.988 | 0.889 | 0.949 | 1.19 | 0.968 | 0.985 | 1 | 1.01 |
| CC(C)OC(=O)Nc1ccccc1 | 0.984 | 1.02 | 1.02 | 1.07 | 1.12 | 1.01 | 0.98 | 0.988 | 1.05 | 1.02 | 1.03 | 0.994 | 1.01 | 0.991 | 1.02 | 1.13 | 1.04 | 0.962 | 1.01 | 1 |
| COc1cc(OC)nc(Oc2cccc(Oc3nc(OC)cc(OC)n3)c2C(=O)[O-])n1.[Na+] | 0.934 | 0.973 | 0.963 | 1.02 | 0.99 | 1.01 | 1 | 0.965 | 1.06 | 1.02 | 0.98 | 0.989 | 0.979 | 1.01 | 1.04 | 0.958 | 0.982 | 1.01 | 0.994 | 1.01 |
| OCC1C(CO)C2(Cl)C(Cl)=C(Cl)C1(Cl)C2(Cl)Cl (stereo not given) | 0.817 | 0.721 (active) | 0.818 | 0.859 | 0.259 | 0.799 (active) | 0.275 (active) | 1.04 | 0.901 | 0.947 | 0.934 | 0.994 | 0.975 | 1.07 | 1 | 0.827 | 1.01 | 0.59 (active) | 1.09 | 0.892 |
| CNC(=O)O/N=C/C(C)(C)S(C)(=O)=O | 0.927 | 0.994 | 0.962 | 1.02 | 0.973 | 1 | 1.01 | 1.05 | 0.966 | 1.01 | 0.98 | 1.03 | 1.03 | 0.939 | 0.97 | 1.05 | 1 | 0.964 | 1.04 | 0.977 |
| CC(=O)CC(c1ccc(Cl)cc1)c1c(O)c2ccccc2oc1=O (stereo not given) | 0.928 | 0.939 | 0.873 | 0.958 | 0.91 | 0.938 | 0.777 (active) | 0.939 | 1.04 | 1.01 | 0.987 | 0.952 | 1.02 | 0.881 | 0.929 | 1.3 | 0.982 | 0.971 | 0.787 (active) | 0.954 |
| CCOc1cc(OP(=S)(OC)OC)nc(CC)n1 | 0.924 | 1.03 | 1 | 1.01 | 1.13 | 0.994 | 0.996 | 1.01 | 0.997 | 1.03 | 0.984 | 1 | 1.01 | 1.04 | 1.04 | 0.996 | 1.05 | 0.987 | 0.951 | 0.979 |
| CCOP(=O)(Sc1ccccc1)Sc1ccccc1 | 1.16 | 0.985 | 0.895 | 0.927 | 0.795 | 0.932 | 0.881 | 1.02 | 0.984 | 1.03 | 1.02 | 0.995 | 0.982 | 1.13 | 1.08 | 0.957 | 0.953 | 0.965 | 0.649 (active) | 0.934 |
| CCOP(=O)(NC(C)C)Oc1ccc(SC)c(C)c1 (stereo not given) | 1.19 | 0.974 | 0.982 | 0.877 | 0.92 | 0.998 | 0.931 | 1.01 | 0.976 | 0.95 | 0.974 | 0.985 | 0.953 | 1.04 | 0.903 | 0.895 | 0.965 | 0.954 | 0.77 | 0.966 |
| ClC1=C(Cl)C2(Cl)C3C4C=CC(C4)C3C1(Cl)C2(Cl)Cl (stereo not given) | 1.11 | 1.02 | 0.987 | 1.01 | 1.02 | 1.03 | 1.01 | 0.998 | 1.02 | 1.01 | 1.02 | 0.996 | 1.02 | 0.986 | 1 | 0.955 | 0.997 | 1.05 | 1.05 | 1.02 |
| CCOP(=O)(OCC)Oc1ccc([N+](=O)[O-])cc1 | 0.962 | 1.03 | 0.999 | 1.01 | 1.08 | 1.01 | 1 | 1.15 | 1.03 | 1.05 | 1.03 | 0.988 | 1.03 | 0.91 | 1.06 | 1.02 | 1.04 | 1.05 | 0.999 | 0.986 |
| CC(C)C1(C)N=C(c2ncccc2C(=O)O)NC1=O (stereo not given) | 0.976 | 0.918 | 1.01 | 0.761 | 1.17 | 0.974 | 1.02 | 1 | 0.991 | 0.978 | 1.02 | 0.993 | 0.974 | 1.01 | 1.04 | 0.946 | 1.03 | 0.989 | 1.04 | 0.997 |
| Nc1ncn[nH]1 | 0.877 | 1.04 | 1.01 | 1.02 | 0.931 | 1.01 | 0.997 | 1.02 | 1.01 | 0.995 | 0.974 | 1.02 | 1.01 | 0.987 | 1.1 | 0.942 | 0.995 | 1.03 | 1.02 | 0.981 |
| CCC(CC)Nc1c([N+](=O)[O-])cc(C)c(C)c1[N+](=O)[O-] | 1.03 | 0.888 | 0.942 | 0.91 | 0.86 | 0.96 | 0.954 | 1 | 0.962 | 0.909 | 0.982 | 0.987 | 0.947 | 0.979 | 0.93 | 0.858 | 0.935 | 1.11 | 0.974 | 0.942 |
| CP(=O)(O)CCC(N)C(=O)[O-].[NH4+] (stereo not given) | 1.08 | 1.04 | 1.03 | 0.977 | 1.2 | 1 | 1.02 | 1.02 | 1.01 | 1.02 | 1.06 | 1.02 | 1.02 | 1.08 | 1.17 | 0.944 | 1.08 | 1.02 | 1.1 | 1.03 |
| CCOC(=O)Nc1cccc(OC(=O)Nc2ccccc2)c1 | 0.899 | 1.06 | 0.961 | 1 | 0.889 | 0.998 | 0.95 | 0.944 | 0.986 | 0.977 | 0.933 | 1.01 | 1.03 | 0.901 | 0.894 | 1.24 | 0.908 | 0.986 | 0.967 | 0.949 |
| CC(Oc1ccc(Oc2nc3ccc(Cl)cc3o2)cc1)C(=O)O (racemic) | 0.992 | 1.05 | 0.995 | 0.996 | 1.25 | 0.996 | 0.962 | 1.03 | 0.987 | 1.03 | 1.05 | 1.02 | 0.997 | 1.03 | 1.12 | 1.04 | 1.07 | 0.923 | 1.04 | 0.97 |
| CCOc1ccc(C(C)(C)COCc2cccc(Oc3ccccc3)c2)cc1 | 1.08 | 0.967 | 1.03 | 0.967 | 0.792 | 0.958 | 1.05 | 1.48 | 1.04 | 0.967 | 1 | 0.991 | 0.982 | 1.06 | 0.972 | 0.918 | 1.04 | 1.07 | 0.987 | 0.992 |
| N#Cc1nn(-c2c(Cl)cc(C(F)(F)F)cc2Cl)c(N)c1SC(F)(F)F | 1.01 | 0.941 | 0.858 | 0.899 | 1.14 | 0.953 | 0.928 | 1.09 | 0.909 | 0.942 | 0.857 | 1.02 | 0.985 | 0.687 (active) | 0.96 | 0.729 (active) | 1.04 | 0.571 (active) | 0.751 (active) | 0.868 |
